Assay outcomes: PubChem BioAssay, Johns Hopkins Ion Channel Center
TMEM16A inh: blocks the mouse calcium-activated chloride channel TMEM16A | Q8BHY3 | HEK293 TMEM16A/YFP iodide influx fluorescence, ionomycin | normalized B-score (activity score, 25-100; higher = stronger inhibition) at 10 µM | 310,000 tested, 1.2% active;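 active means ratio plate-corrected score three or more library SD toward inhibition, starting fluorescence score within five deviations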;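 further: score derived from kinetic fluorescence span divided by baseline fluorescence per well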
TMEM16A act: activators or potentiators of mouse TMEM16A chloride channel; Q8BHY3; HEK293 TMEM16A/YFP-H148Q/I152L, iodide quench fluorescence; stronger effect = lower value; B-score at 10 µM; 340,000 tested, 0.3% active; AID 623877;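 active means fluorescence-ratio B-score plate-corrected deviation score at least 3 library SD below zero, with starting fluorescence score within 5 deviations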;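 further: channel opened by trigger with iodide after compound preincubation; score built on the fluorescence ratio of max minus min over baseline; more negative score means more quench and so TMEM16A activation or potentiation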
KCNK9 block: inhibitors of human KCNK9 two-pore domain potassium channel; 310,000 tested, 1.2% active; HEK293 KCNK9, FluxOR thallium flux fluorescence; stronger effect = lower value; B-score at 10 µM;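 active means ratio B-score over 3 SD below the library mean, with starting fluorescence within 5 SD of its mean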;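 further: negative B-score means less thallium flux so channel inhibition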
KCNK3 inh: human KCNK3 channel inhibition, primary screen; B-score at 10 µM; 340,000 tested, 0.84% active; O14649; AID 602410; CHO-KCNK3 thallium flux, FluxOR fluorescence; stronger effect = lower value;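 active means B-score under library mean minus 4 SD, starting fluorescence ratio at most library mean plus 5 SD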;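 further: more negative B-score means stronger inhibition of thallium flux through KCNK3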
Kir21 block: inhibitors of mouse Kir2.1 inward-rectifier potassium channel; P35561; HEK293-Kir2.1, FluxOR thallium flux fluorescence; stronger effect = lower value; B-score at 10 µM; 310,000 tested, 0.85% active; AID 1672;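 active means fluorescence ratio B-score at or below minus 3 SD of library scores, with starting-brightness B-score within 2 SD, cut at about -4.2 in these data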;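 further: channel flux triggered by added potassium and thallium sulfate stimulus; B-score of peak minus minimum fluorescence over baseline after thallium stimulus; more negative B-score means stronger Kir2.1 block with less thallium influx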
KCNK3 inh conf: human KCNK3 channel inhibition, confirmation assay. shares compounds with KCNK3 inh. CHO-KCNK3 thallium flux, FluxOR fluorescence; 0% buffer, 100% carvedilol maximal block. ratio percent of control, % at 10 µM. 2,400 tested, 99% active;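 active means ratio percent of control, averaged over triplicates, above buffer control mean plus 5 SD, cut at about 64% in these data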;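 further: ratio is the fluorescence rise from min to max over baseline after thallium stimulus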
KCNK3 uninduced: counter-screen for KCNK3 inhibitors: effect in non-induced cells; thallium flux ratio (lower = more inhibition) at 10 µM; non-induced KCNK3 parental cells, FluxOR thallium flux; stronger effect = lower value; AID 651747; 2,400 tested, 40% active; shares compounds with KCNK3 inh;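 active means thallium flux ratio, averaged over three wells, more than 5 SD below the buffer control mean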;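 further: host cells are CHO cells without KCNK3 induction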
Hits are given with their value; - = inactive; . = not tested or not shown. Shown are actives, neighbours in structure and some others; about 3.5% of the full set was active somewhere.

SMILES	TMEM16A inh	TMEM16A act	KCNK9 block	KCNK3 inh	Kir21 block	KCNK3 inh conf	KCNK3 uninduced
CCOC(=O)c1c(CSC(=N)N)n(C)c2cc(Br)c(OC(C)=O)cc12	-	-	-	-8.79	-	117.3	0.136
c1ccc(SCc2cc(-c3ccccc3)no2)cc1	-	-	-	-10	-	100	-
CCCCn1c(N)c(N(CC(C)C)C(=O)CSCC(=O)Nc2ccc(C)cc2)c(=O)[nH]c1=O	.	-	.	-	.	.	.
COc1ccc(Cl)cc1NC(=O)CN(C)CC(=O)Nc1ccccc1-c1ccccc1	-	-	-	-9.71	-	99.0	-
Cc1sc2nc(SCc3nc(-c4cccs4)no3)n(-c3ccccc3)c(=O)c2c1C	-	-	-7.66	-12.5	-	108.7	-
Cc1ccc(C)c(N2CCN(C(=O)CCC(=O)N3CCOc4ccc(Cl)cc43)CC2)c1	-	-	-	-10	-	122.0	0.147
O=C(/C=C/c1ccccc1)N(c1ccccn1)C1CCCCC1	-	-	-	-	-	.	.
O=C(N/N=C/c1ccccc1F)c1cccc(NC(=O)c2ccccc2Cl)c1	-	-	-	-8.8	-	107	0.16
CC(C)C(OC(=O)c1ccccc1)c1nccc2ccccc12 (stereo not drawn)	-	-	-	-	-	.	.
CC(=O)c1c(COC(=O)c2ccc(C)cc2)nc2ccccc2[n+]1[O-]	-	-	-	-	-	.	.
O=C(Nc1ccccc1N1CCCC1)c1cc2ccccc2o1	-	-	-	-	-	.	.
CCN(CC(=O)Nc1ccc(NC(C)=O)cc1)C(=O)c1cccc(S(=O)(=O)N2c3ccccc3CC2C)c1 (stereo not drawn)	-	-	-	-	-	.	.
CCCc1cc(=O)[nH]c(SCC(=O)c2cc(C)n(C)c2C)n1	-	-	-	-	-	.	.
Cc1[nH]c2ccccc2c1CCN(Cc1cccnc1)C(=S)Nc1ccc(F)cc1	-	-	-	-10	-	92	0.15
Cc1ccc(CNC(=O)CN(C(=O)C2(C)CC(=O)N=C3C=CC=CN32)c2cccc(C)c2C)cc1 (stereo not drawn)	-	-	-	-	-	.	.
CCC(c1nnnn1Cc1ccccc1)N1CCN(C(=O)c2ccco2)CC1 (stereo not drawn)	-	-	-	-12	-	72	-
CCCn1nc([N+](=O)[O-])c(C(C#N)c2nc3ccccc3s2)c(Cl)c1=O (stereo not drawn)	100	-	-	-8.8	-	133	0.11
CCOC(=O)[C@@H]1[C@H]2COc3ccccc3[C@H]2N2C(=O)N(c3ccc(Cl)cc3)C(=O)[C@@]12C	-	-	-	-	-	.	.
CCOC(=O)C1CCN(C(=O)Nc2cc(Cl)cc(Cl)c2)CC1	-	-	-	-9.9	-	111	-
